# Most compounds without a hit are left out; they make up all but 7.5% or so of the library.
# FLuc counter: qHTS profiling assay for firefly luciferase inhibitor/activator using purifed enzyme and Km concentrations of substrates (counterscreen for miR-21 project). purified FLuc, Km substrates, luminescence inhibition. Potency, µM (top dose mostly 57.5 µM), for inactives: at the highest dose activity change, negative = inhibition, usual class: inhibitors. actives 6.9% (n = 360,000). AID 588342, 2011;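 note: plate controls were vehicle for no effect and reference inhibitor for full effect; nearly all actives have a fitted effect of over 55% in size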
# Target sequence (P08659 whole entry, looked up): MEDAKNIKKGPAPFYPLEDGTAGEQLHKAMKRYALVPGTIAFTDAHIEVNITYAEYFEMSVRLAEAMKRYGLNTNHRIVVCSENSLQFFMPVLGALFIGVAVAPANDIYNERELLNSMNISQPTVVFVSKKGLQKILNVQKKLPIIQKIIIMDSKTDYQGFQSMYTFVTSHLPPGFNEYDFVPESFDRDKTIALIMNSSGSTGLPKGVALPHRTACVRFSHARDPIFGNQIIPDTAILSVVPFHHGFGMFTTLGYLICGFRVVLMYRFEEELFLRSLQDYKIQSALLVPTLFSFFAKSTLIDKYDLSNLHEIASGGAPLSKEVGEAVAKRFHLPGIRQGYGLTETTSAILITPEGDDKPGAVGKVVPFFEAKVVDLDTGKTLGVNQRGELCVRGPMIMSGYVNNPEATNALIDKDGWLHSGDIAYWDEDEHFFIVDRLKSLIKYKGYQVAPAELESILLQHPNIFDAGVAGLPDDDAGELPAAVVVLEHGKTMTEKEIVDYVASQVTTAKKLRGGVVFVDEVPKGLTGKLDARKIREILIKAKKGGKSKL
#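 Purified P. pyralis luciferase, 10 nM final, with Km-level 10 uM D-luciferin and 10 uM ATP in 50 mM Tris acetate pH 7.5, 10 mM Mg acetate, 0.01% Tween-20, 0.05% BSA; 6-point qHTS titration about 60 µM downward; luminescence read.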
# SMN2 splice enh: qHTS Assay for Enhancers of SMN2 Splice Variant Expression; HEK293 SMN2-luciferase splicing reporter, luminescence, 30-36 h; Potency, µM (top dose mostly 46.1 µM), inactives show at the highest dose activity change, positive = activation, hits mostly activators; actives 2.8% (n = 210,000); AID 1458, 2008; note: % of control where 0% means no effect; nearly all actives have a fitted effect of over 55% in size
#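 HEK293 cells carry an SMN2 minigene-luciferase reporter in which exon 7 inclusion puts luciferase in frame. Cells were seeded at 2000 cells/well, attached for 10-12 hours, then exposed to compounds for 30-36 hours at 37C before ONE-Glo luminescence.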
# Rab9 prom act: qHTS Assay for Rab9 Promoter Activators. Potency, µM (series often up to 9.22 µM), inactives show at the top dose activation, negative = inhibition, usual class: activators. AID 485297, 2010. Huh7 Rab9 promoter-luciferase reporter, luminescence, 24 h. actives 2.8% (n = 320,000); note: % of control where 0% means no effect; nearly all actives have a fitted effect of over 60% in size
#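 Huh7 cells stably carrying Rab9 promoter–luciferase reporter, plated 1500 cells/well, compound added after 2 h and incubated 24 h at 37 °C; luciferase luminescence then read after 10 min with detection reagent.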
# NPC1 promoter act: qHTS Assay for NPC1 Promoter Activators; actives 2.4% (n = 320,000); Huh7 NPC1 promoter luciferase reporter, 24 h; Potency, µM (titrated, usually from 9.22 µM), inactives show top-dose activation, actives largely listed as activators; note: % of control where 0% means no effect; nearly all actives have a fitted effect of over 60% in size
#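 Readout is luciferase luminescence, reflecting NPC1 promoter activation in stably transfected Huh7 cells after 24 h compound exposure at 37 °C in reduced-serum medium with 10% FBS.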
# ELG1 genotoxic: qHTS screen for small molecules that induce genotoxicity in human embryonic kidney (HEK293T) cells expressing luciferase-tagged ELG1. HEK293T ELG1-luciferase reporter, luminescence, 16 h. Potency, µM (titrated, usually from 46 µM), for the others: at the highest dose activity change, positive = activation, usual class: activators. actives 1.3% (n = 330,000). AID 504466, 2011; note: % of control where 0% means no effect; nearly all actives have a fitted effect of over 60% in size
#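 HEK293T cells expressing luciferase-tagged ELG1 were exposed to compound or DMSO vehicle for 16 hr at 37 °C and 5% CO2. Luciferase activity was then measured with ONE-Glo after 30 min at room temperature.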
# * = called active by the depositor; ? = inconclusive; . = no result given. Calls come from the whole dose curve; as a rule, active = well fitted curve in the direction sought with a large enough effect; inconclusive = small, poorly fitted or top-dose-only effect, or another doubt; inactive = no such curve, though single readings can be large; an effect the other way counts as inactive or inconclusive. Potency is the fitted concentration of half-maximal effect.
SMILES,FLuc counter,SMN2 splice enh,Rab9 prom act,NPC1 promoter act,ELG1 genotoxic
CCC(C)c1ccc(OCC(=O)Nc2cccc(-c3nc4ncccc4o3)c2)cc1 (centres undefined),7.6µM*,3%,.,.,.
Clc1ccc(-n2ncc3c(N4CCCC4)ncnc32)cc1,0.34µM*,-75%,0.32µM*,0.5µM*,0.18µM*
Nc1ccccc1SCc1cn2ccccc2n1,6.7µM*,11µM*,1.8µM*,2.2µM*,?
Cc1ccccc1Nc1nc(-c2ccccc2)c(C(=O)Nc2cccnc2)s1,15µM*,4%,2%,0%,-2%
O=C(NCCc1nc2ccccc2[nH]1)c1cccc(Br)c1,6%,-12%,-4%,0%,0%
Cc1c(C(=O)O)sc2[nH]c(=O)n(Cc3ccccc3)c(=O)c12,-1%,.,0%,-2%,0%
COc1cccc(/C=C2\SC(=S)N(CCCC(=O)N3CCCC3)C2=O)c1,17µM*,.,-17%,-12%,-7%
CCCOc1ccc(C(=O)Nc2ccc3c(c2)OCO3)cc1,2.1µM*,.,2.8µM*,1µM*,2.3µM*
OC(c1ccccc1)c1nc2ccccc2s1 (centres undefined),?,-3%,-1%,8%,-1%
Cc1c(-c2nc(N)nc(Nc3ccc(F)cc3)n2)oc2ccccc12,?,16µM*,1.8µM*,2.2µM*,2.3µM*
CNC(=O)COC(=O)/C=C/c1cn(-c2ccccc2)nc1-c1ccc(C)o1,15µM*,.,-2%,-1%,0%
COC(=O)c1cc(C)sc1NC(=O)CSc1ncccn1,4%,.,2%,-3%,0%
CCOC(=O)c1c(-c2ccccc2)oc2ccc(NS(=O)(=O)c3ccc(C)cc3C)cc12,0%,2%,.,.,.
CC(/C=N/NC(=O)c1ccco1)=C\c1ccccc1,2.4µM*,2.5µM*,0.35µM*,0.56µM*,2.3µM*
COc1ccc(-c2cc(-c3ccccc3)n[nH]2)c(O)c1,6µM*,13µM*,2.2µM*,?,8.2µM*
COc1ccc(C(=O)Cn2nnc(-c3cccs3)n2)cc1,9.5µM*,-6%,2.8µM*,?,3%
COc1ccc(C)c2sc(=NC(=O)C(C)C)n(C)c12,-1%,-16%,2%,6%,2%
Cc1ccc(C(=O)COC(=O)CCC(=O)NC2CCCCC2)cc1C,9.5µM*,0%,2%,1%,-3%
Cc1ccnc(N/C=C(/NC(=O)c2ccccc2)C(=O)N/N=C\c2ccc(Cl)cc2)n1,?,.,1%,1%,-9%
O=C(c1ccc(F)cc1)c1cnc(Nc2ccccc2)s1,0.6µM*,.,1.3µM*,2µM*,?
O=C(Nc1ccc2c(c1)oc1ccccc12)c1cccnc1,6µM*,6%,?,?,16%
Nc1nc(CSC(=S)N2CCCCC2)nc(Nc2ccccc2)n1,27µM*,?,?,29%,?
Cc1ccc(C)c(CNC(=O)c2sc3ncnc(N(C)C4CCCCC4)c3c2C)c1,-8%,.,.,.,.
O=[N+]([O-])c1ccc(N/N=C/c2ccc(OCc3cccc4ccccc34)cc2)nc1,2%,-20%,-2%,21%,21µM*
O=c1cc(CSc2nnc(Nc3ccccc3)s2)nc2sccn12,-10%,?,-5%,7%,-13%
SMILES,FLuc counter,SMN2 splice enh,Rab9 prom act,NPC1 promoter act,ELG1 genotoxic
N#Cc1ccc(C(=O)Nc2ccc3c(c2)N(C2CCCC2)C(=O)c2ccccc2S3)cc1,8%,.,.,.,.
Cc1cc(-c2ccc(Cl)cc2)oc(=O)c1NC(=O)c1ccccc1,6%,-32%,12%,-3%,0%
CC1Cc2ccccc2N1C(=O)COC(=O)c1ccc(N(C)C)cc1 (centres undefined),.,.,-6%,6%,0%
CCOc1ccc(-c2c(C(=O)N/N=C/C3CC=CCC3)nnn2-c2nonc2N)cc1 (centres undefined),1%,.,-3%,1%,2%
CCCc1cc(C(=O)NNC(=S)Nc2cccc(C)c2)cs1,11µM*,5.6µM*,2.5µM*,?,9%
Cc1cc(C(=O)CCl)c(C)n1Cc1ccco1,?,11%,-12%,-7%,-17%
O=S1(=O)N=C(Nc2ccc(N3CCOCC3)cc2)c2ccccc21,13µM*,?,7%,7%,2%
CCc1nnc(NC(=O)c2cc(-c3ccc(C)o3)nc3ccccc23)s1,11µM*,.,2%,-1%,-1%
O=c1c(-c2ccc(O)cc2)coc2cc(O)cc(O)c12,21µM*,25µM*,13µM*,5.8µM*,16µM*
N/C(=N\OC(=O)c1ccco1)c1ccccn1,8.5µM*,?,29%,20%,?
CCc1c(-c2ccccc2)nc2nc(C)c(C)nn12,?,-17%,7%,2%,13%
COC(c1ccccc1)c1nnc(CCC(=O)N(C)CCCC2CCCC2)o1 (centres undefined),?,.,6%,2%,4%
CC(=O)c1ccc(OCC(O)CN2CCN(S(=O)(=O)c3c(C)c(C)cc(C)c3C)CC2)cc1 (centres undefined),-1%,.,-7%,-5%,-9%
O=C(Nc1ccc(F)cc1F)NC1CCCCCCC1,12µM*,.,?,?,?
COc1ccc(/C=C2\N=C3CCCCCN3C2=O)cc1OC,?,26%,2%,14%,4%
Nc1cc(=O)[nH]c(SCC(=O)Nc2ccccc2-c2ccccc2)n1,-1%,0%,12%,-6%,6%
Cc1ccc(NC(=O)C2CC(=O)N(c3ccc4c(c3)OCCO4)C2)nc1 (centres undefined),-1%,.,-1%,1%,2%
O=C(Nc1nccs1)c1ccc(N2CCOCC2)c([N+](=O)[O-])c1,12µM*,.,2.2µM*,1.8µM*,?
CSC1=N/C(=C\c2cccnc2)C(=O)N1c1ccccc1,12µM*,11%,-3%,1%,15%
COc1[nH]c2ccc(F)cc2c1C(=O)OCC1CCN(CCNS(C)(=O)=O)CC1,.,-3%,.,.,.
NC(=O)/C(N=Nc1ccccc1)=N/Nc1ccccc1,-10%,.,-1%,1%,11%
Cc1ccc(SCC(=O)Nc2cccc(NC(=O)c3ccco3)c2)cc1,19µM*,-15%,4%,-1%,-3%
Cc1cccc(NC(=O)c2ccc(C(=O)c3ccccc3)cc2)n1,9.5µM*,.,?,?,21µM*
O=C1Nc2ncccc2OC1CCO (centres undefined),-1%,.,0%,-3%,-2%
O=C(Nc1ccc2c(c1)CCC2)c1ccc(F)cc1,1.1µM*,2.2µM*,0.45µM*,0.71µM*,1.6µM*
Cc1ccc(Nc2nnc(SCC(=O)NCCN3C(=O)CSC3=O)s2)cc1C,1.7µM*,.,26%,?,?
Nc1nc(-c2c[nH]c3ccccc23)cs1,?,?,?,12%,-2%
Cc1ccc(NC(=O)c2cnc(SCC(=O)N3CCOCC3)n(C)c2=O)cc1C,15µM*,.,.,.,.
